In PubChem BioAssay (Tox21):
Values joined by “and” are separate entries in the source; they are usually repeats but may differ in a detail not shown here. Identical values can stand only once. Results filed as inconclusive are left out. Where a call stands in place of a potency, no number is given. More than one record can exist for a structure, and the calls need not agree. Active and inactive are the calls of the source. Unless noted, the call rests on the fitted dose curve; in most records, active means well fitted curve in the direction sought with a large enough effect in the repeat runs; inconclusive means weak or mixed curves; inactive means no such curve, though single readings can be large; an effect the other way counts as inactive or inconclusive.

Columns and labels:
[1] = qHTS assay to identify small molecule agonists of the RXR signaling pathway - cell viability counter screen (AID 1159529); further: nearly all actives have a fitted effect of over 50% in size; further: potency means the concentration at half of the fitted maximal effect
In short: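 Compounds dissolved in DMSO were pinned onto HEK 293T cells carrying a beta-lactamase reporter under RXR-alpha control and incubated 16 hr. Cytotoxicity was then quantified by CellTiter-Glo luminescence.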

[2] = qHTS assay to identify small molecule antagonists of the retinoid acid receptor (RAR) signaling pathway - cell viability counter screen (AID 1159551); further: nearly all actives have a fitted effect of over 35% in size; further: potency means the concentration at half of the fitted maximal effect
In short: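 Viability of C3RL4 cells is quantified from ATP by luminescence after 6 h treatment at 37 C with compounds and 1 uM retinol.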

[3] = qHTS assay to identify small molecule antagonists of the retinoic acid receptor (RAR) signaling pathway (AID 1159552; further: nearly all actives have a fitted effect of over 50% in size; further: potency means the concentration at half of the fitted maximal effect)
In short: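 Test chemicals and DMSO controls were pin-transferred onto C3RL4 cells a day after seeding; retinol (1 uM final) followed at once. Luminescent reporter output was quantified after 6 hr of co-incubation and 30 min with detection reagent.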

[4] = qHTS assay to identify small molecule agonists of the retinoic acid receptor (RAR) signaling pathway (AID 1159553); details: C3RL4 RARE luciferase reporter, agonist, 6 h; activation: at 73.3 µM (top of the series) unless noted; further: potency means the concentration at half of the fitted maximal effect
In short: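 Compounds dissolved in DMSO were pinned onto C3RL4 cells seeded the previous day, and plates were held 6 hr at 37 C. RARE-driven luciferase output was then read by luminescence.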

[5] = qHTS assay to identify small molecule antagonists of the estrogen related receptor (ERR) signaling pathway from Tox21 library - cell viability counter screen (AID 1224834); further: nearly all actives have a fitted effect of over 30% in size; further: potency means the concentration at half of the fitted maximal effect
In short: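 In this quantitative HTS format, ERR cells receive compounds in DMSO and are incubated for 17.5 h at 37 C. Live-cell protease activity is then detected with CellTiter-Fluor.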

[6] = molecular target: Luciferin 4-monooxygenase (Photinus pyralis) (UniProt P08659); test: qHTS assay to identify small molecule inhibitors of firefly luciferase (AID 1224835); further: nearly all actives have a fitted effect of over 25% in size; further: potency means the concentration at half of the fitted maximal effect
In short: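 Biochemical qHTS: compounds run as interplate titrations against purified firefly enzyme, with D-luciferin and ATP each at its KM concentration. Light output recorded by CCD imaging.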

[7] = qHTS assay to identify small molecule agonists of the constitutive androstane receptor (CAR) signaling pathway - cell viability counter screen (AID 1224836); further: nearly all actives have a fitted effect of over 45% in size; further: potency means the concentration at half of the fitted maximal effect
In short: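 23 h treatment, 37 C, 5% CO2. Cell line: HepG2 stably expressing hCAR with a CYP2B6-2.2kb construct. Co-treatment: PK11195, 0.75 uM final. Read-out: CellTiter-Fluor fluorescence intensity.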

[8] = qHTS assay to identify small molecule antagonists of the constitutive androstane receptor (CAR) signaling pathway - cell viability counter screen (AID 1224837); further: nearly all actives have a fitted effect of over 45% in size; further: potency means the concentration at half of the fitted maximal effect
In short: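 In quantitative HTS format, compounds at 15 concentrations were applied to HepG2 cells double-transfected with hCAR and CYP2B6-2.2kb under 50 nM CITCO stimulation; live-cell protease activity was read after 23 hr via CellTiter-Fluor.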

[9] = molecular target: Nuclear receptor subfamily 1 group I member 3 (Homo sapiens) (UniProt Q14994); test: qHTS assay to identify small molecule antagonists of the constitutive androstane receptor (CAR) signaling pathway (AID 1224838); further: nearly all actives have a fitted effect of over 40% in size; further: potency means the concentration at half of the fitted maximal effect
In short: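 CITCO-stimulated (50 nM final) HepG2 cells stably transfected with hCAR and CYP2B6-2.2kb luciferase were exposed to compounds at 15 concentrations for 24 h at 37 C/5% CO2. A luciferase reagent was added and luminescence recorded after 30 min.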

[10] = molecular target: Nuclear receptor subfamily 1 group I member 3 (Homo sapiens) (UniProt Q14994); test: qHTS assay to identify small molecule agonists of the constitutive androstane receptor (CAR) signaling pathway (AID 1224839); further: nearly all actives have a fitted effect of over 15% in size; further: potency means the concentration at half of the fitted maximal effect;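 on activation: HepG2 cells stably carrying human CAR and a CYP2B6 luciferase reporter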
In short: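 Compounds tested at 15 concentrations on HepG2 cells stably harbouring hCAR and CYP2B6-2.2kb reporter constructs, co-treated with PK11195 (0.75 uM final), 24 h at 37 C; luminescent reporter signal quantified.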

[11] = qHTS assay to identify small molecule antagonists of the estrogen related receptor signaling pathway with the pleiotropic PPARgamma coactivator (PGC) from Tox21 10K library - cell viability counter screen (AID 1224840; active means well fitted cell-killing curve with a large enough effect in the repeat runs, not every such curve was filed as active; further: nearly all actives have a fitted effect of over 40% in size; further: potency means the concentration at half of the fitted maximal effect)
In short: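 Viability counter screen, PGC/ERR cells: 17.5 h compound exposure at 37 C, CellTiter-Fluor fluorescence endpoint.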

[12] = molecular target: Thyrotropin receptor (Homo sapiens) (UniProt P16473); test: qHTS assay to identify small molecule agonists of the thyroid stimulating hormone receptor (TSHR) signaling pathway (AID 1224843; calls by dose curve; further: nearly all actives have a fitted effect of over 45% in size; further: potency means the concentration at half of the fitted maximal effect)
In short: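 HEK293/TSHR, 800 cells/well; cpd 30 min RT; add cAMP-d2 + anti-cAMP-cryptate, 1 h RT; fluorescence read on plate reader. 15-pt titration, n=3.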

[13] = qHTS assay to identify small molecule antagonists of the estrogen related receptor (ERR) signaling pathway - cell viability counter screen (AID 1224818)
In short: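 Cytotoxicity check run alongside the ERR antagonist screen: cells exposed to test compounds 17.5 h at 37 C, viability taken as CellTiter-Fluor fluorescence intensity.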

[14] = qHTS assay to identify small molecule antagonists of the estrogen related receptor signaling pathway with the pleiotropic PPARgamma coactivator (PGC) cell viability counter screen (AID 1224822)
In short: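 Viable cell signal (CellTiter-Fluor, 30 min, 37 C/5% CO2) was measured in PGC/ERR cells after a 17.5 h compound incubation.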

[15] = qHTS assay to identify small molecule antagonists of the estrogen related receptor signaling pathway with the pleiotropic PPARgamma coactivator (PGC) from Tox21 10K library (AID 1224841; call rule not given here; further: actives are mostly falling curves and most rising ones were filed inactive; nearly all actives have a fitted effect of over 50% in size; further: potency means the concentration at half of the fitted maximal effect)
In short: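 In the PGC/ERR line, DMSO solutions of test chemicals are pin-delivered to 2,000 cells/well six hours after dispensing. Following eighteen hours' incubation, One-Glo reagent is added and luminescence recorded.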

[16] = qHTS assay to identify small molecule agonists of the estrogen related receptor signaling pathway with the pleiotropic PPARgamma coactivator (PGC) from Tox21 10K library (AID 1224842); further: nearly all actives have a fitted effect of over 15% in size
In short: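 PGC/ERR reporter cell line, 2,000 cells per well, incubated 6 h at 37 C before 23 nL compound in DMSO was added. After 18 h at 37 C, One-Glo luminescence read following 30 min at room temperature.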

Sequence of Luciferin 4-monooxygenase (Photinus pyralis) (P08659 whole entry, looked up): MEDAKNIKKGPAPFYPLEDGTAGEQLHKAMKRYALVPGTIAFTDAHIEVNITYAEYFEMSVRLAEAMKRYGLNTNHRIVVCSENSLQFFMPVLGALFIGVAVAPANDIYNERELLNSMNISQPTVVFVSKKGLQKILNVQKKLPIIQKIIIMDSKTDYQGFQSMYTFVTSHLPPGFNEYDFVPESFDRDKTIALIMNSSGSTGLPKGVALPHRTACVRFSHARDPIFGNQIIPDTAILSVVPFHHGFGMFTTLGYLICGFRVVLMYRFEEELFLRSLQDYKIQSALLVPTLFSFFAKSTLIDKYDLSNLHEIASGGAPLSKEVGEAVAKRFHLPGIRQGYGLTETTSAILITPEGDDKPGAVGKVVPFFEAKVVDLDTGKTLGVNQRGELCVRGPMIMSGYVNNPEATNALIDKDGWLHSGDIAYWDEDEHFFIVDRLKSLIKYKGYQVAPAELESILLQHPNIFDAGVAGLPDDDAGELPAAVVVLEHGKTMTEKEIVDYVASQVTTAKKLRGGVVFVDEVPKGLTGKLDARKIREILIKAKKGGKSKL
Sequence of Nuclear receptor subfamily 1 group I member 3 (Homo sapiens) (Q14994 whole entry, looked up): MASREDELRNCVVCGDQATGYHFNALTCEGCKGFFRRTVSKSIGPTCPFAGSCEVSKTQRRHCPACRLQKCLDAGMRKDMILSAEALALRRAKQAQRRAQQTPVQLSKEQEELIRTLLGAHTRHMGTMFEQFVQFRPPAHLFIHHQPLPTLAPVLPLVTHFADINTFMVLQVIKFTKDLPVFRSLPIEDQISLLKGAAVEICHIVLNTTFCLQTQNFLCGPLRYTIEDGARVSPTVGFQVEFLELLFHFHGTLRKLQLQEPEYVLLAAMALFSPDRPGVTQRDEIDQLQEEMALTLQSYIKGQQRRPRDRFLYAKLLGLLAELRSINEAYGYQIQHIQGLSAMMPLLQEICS
Sequence of Thyrotropin receptor (Homo sapiens) (P16473 whole entry, looked up): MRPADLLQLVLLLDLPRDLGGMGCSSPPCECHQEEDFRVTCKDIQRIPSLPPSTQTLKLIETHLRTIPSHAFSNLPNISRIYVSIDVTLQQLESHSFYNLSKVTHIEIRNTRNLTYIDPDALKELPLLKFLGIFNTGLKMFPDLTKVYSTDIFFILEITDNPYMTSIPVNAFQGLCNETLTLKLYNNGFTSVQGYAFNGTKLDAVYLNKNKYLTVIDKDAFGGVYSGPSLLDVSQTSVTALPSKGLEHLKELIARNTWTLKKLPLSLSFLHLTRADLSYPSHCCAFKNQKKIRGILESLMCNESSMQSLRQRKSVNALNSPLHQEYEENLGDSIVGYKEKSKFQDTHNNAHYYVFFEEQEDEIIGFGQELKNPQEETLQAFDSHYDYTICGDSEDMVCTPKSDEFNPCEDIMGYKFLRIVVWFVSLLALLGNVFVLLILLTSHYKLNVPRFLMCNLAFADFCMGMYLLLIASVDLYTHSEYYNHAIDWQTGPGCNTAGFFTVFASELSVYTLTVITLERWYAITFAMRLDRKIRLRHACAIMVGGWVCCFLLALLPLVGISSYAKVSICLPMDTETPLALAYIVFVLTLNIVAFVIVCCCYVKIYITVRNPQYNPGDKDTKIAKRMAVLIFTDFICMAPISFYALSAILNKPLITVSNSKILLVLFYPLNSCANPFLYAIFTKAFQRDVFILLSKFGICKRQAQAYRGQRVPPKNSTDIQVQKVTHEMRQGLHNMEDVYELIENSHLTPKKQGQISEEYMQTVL

Structure (SMILES)	Potency [1]	Potency [2]	Potency [3]	Potency [4]	Potency [5]	Potency [6]	Potency [7]	Potency [8]	Potency [9]	Potency [10]	Potency [11]	Potency [12]	outcome [13]	outcome [14]	Potency [15]	Potency [16]
COc1ccc2nc(N)sc2c1	inactive	inactive	inactive	19.3 µM (active)	inactive	35.6 µM (active) and 31.7 µM (active)	inactive	inactive	inactive	54.5 µM (active) and 27.3 µM (active)	inactive	inactive				
NCCS(=O)(=O)O	inactive	inactive	inactive	28.4 µM (active) and inactive	inactive	41.5 µM (active) and inactive	inactive	inactive	inactive		inactive	inactive	inactive	inactive		
Nc1cc(Cl)c(N)c(Cl)c1	inactive	inactive	inactive	inactive	inactive	inactive	inactive	inactive	inactive	inactive	inactive	inactive				
CCOC(=O)C(C)Oc1ccc(Oc2cnc3cc(Cl)ccc3n2)cc1 (stereo unspecified)	inactive	inactive	inactive	inactive	inactive	inactive	inactive	inactive	inactive	inactive	inactive					
O=C1OC2(c3ccccc31)c1cc(I)c(O)c(I)c1Oc1c2cc(I)c(O)c1I	inactive	27.4 µM (active)	34.8 µM (active) and inactive	inactive	15.5 µM (active) [middle of 4 runs]		15.5 µM (active) [middle of 4 runs]	15.4 µM (active) [middle of 4 runs]	6.13 µM (active) and inactive and 14.8 µM (active)	inactive	13.7 µM (active) and 19.6 µM (active) and 16.6 µM (active)				15.4 µM (active) and 15.5 µM (active)	inactive
C=C[C@@]1(C)CC(=O)[C@]2(O)[C@@]3(C)[C@@H](O)CCC(C)(C)[C@@H]3[C@H](O)[C@H](OC(C)=O)[C@@]2(C)O1	11 µM (active) and 7.56 µM (active)	inactive	inactive	inactive		inactive	inactive	inactive	27.3 µM (active) and inactive	inactive	inactive	17.2 nM (active) and 18.8 nM (active)				
c1ccc2cc3ccccc3cc2c1	inactive	inactive	inactive		inactive	inactive	inactive	inactive	inactive	19.9 µM (active) and 21.7 µM (active)	inactive	inactive			inactive	inactive
COc1ccc(-c2coc3cc(O)cc(O)c3c2=O)cc1	inactive	inactive	inactive	0.686 µM (active)		6.38 µM (active) and 5.03 µM (active)	inactive	inactive	inactive	15.5 µM (active) and 27.3 µM (active)	inactive	inactive				
[O-]/[N+](=N\O)c1ccccc1	inactive	inactive		48.6 µM (active)	inactive	35.3 µM (active) and 22.4 µM (active)	inactive	inactive	inactive		inactive	inactive				inactive
